Data reported in PubChem BioAssay.

Experiments:
[1] = system: Human papillomavirus type 1a protein E7 (residues 44-93); experiment: HPV1a E7 fragment binders on microarrays, primary screen, biochemical, small-molecule microarray, residues 44-93, 635 nm fluorescence (AID 1108); conditions: small-molecule microarray binding, fluorescence 635 nm; higher = more signal;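 further: E7 fragment applied at 1 µg/mL in TBST for 1 h at 4 C; score combines spot fluorescence with its signal to noise ratio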
[2] = modulators of HCV replicon luciferase signal, primary screen, HCV replication inhibitor project, Huh7 cells, luciferase reporter (AID 1109); conditions: 48 h, higher = more signal;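 further: huh7 hepatoma cells harbouring a luciferase neomycin HCV replicon reporter; luciferase luminescence as measure of HCV replicon replication; test concentration not given here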
[3] = target: Left-right determination factor 2 (Homo sapiens) (UniProt O00292); experiment: LEFTY2 binders on small-molecule microarrays, primary screen, biochemical, small-molecule microarray, 635 nm fluorescence scan (AID 1110); conditions: LEFTY2 binding, higher = more signal
Left-right determination factor 2 (Homo sapiens), sequence (O00292 whole entry, looked up): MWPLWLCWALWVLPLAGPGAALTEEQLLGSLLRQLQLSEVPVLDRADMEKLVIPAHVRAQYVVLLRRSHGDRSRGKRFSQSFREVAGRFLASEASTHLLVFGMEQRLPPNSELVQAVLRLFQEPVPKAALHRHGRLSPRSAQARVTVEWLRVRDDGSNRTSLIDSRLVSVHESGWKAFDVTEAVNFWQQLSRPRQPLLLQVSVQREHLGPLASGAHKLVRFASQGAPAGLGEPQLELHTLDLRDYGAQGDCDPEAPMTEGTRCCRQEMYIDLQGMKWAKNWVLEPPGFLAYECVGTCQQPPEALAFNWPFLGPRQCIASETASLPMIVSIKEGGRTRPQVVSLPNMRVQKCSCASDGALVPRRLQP

[4] = target: Calmodulin-1 (Homo sapiens) (UniProt P0DP23); experiment: CALM1 binders on microarrays, EGTA buffer, profiling panel, biochemical, small-molecule microarray, Cy5-labelled CALM1 (AID 1111); conditions: Cy5-CALM1 binding fluorescence, higher = more signal;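 further: labelled calmodulin applied in Tris saline Tween buffer holding calcium plus EGTA and DTT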
[5] = target: Calmodulin-1 (Homo sapiens) (UniProt P0DP23); experiment: calcium-bound CALM1 binders on microarrays, profiling panel, artefact control for SMM control-protein annotation, biochemical, small-molecule microarray, Cy5-labelled CALM1, plus calcium (AID 1112); conditions: Cy5-CALM1 binding fluorescence, higher = more signal;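 further: score merges spot fluorescence with signal to noise from triplicate slides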
[6] = small-molecule microarray binders of probe aWnt5a, primary screen, biochemical, biotinylated probe, 635/667 nm fluorescence (AID 1113); conditions: higher = more signal;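 further: score merges 667 nm fluorescence intensity with signal-to-noise per printed feature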
[7] = small-molecule microarray binders of probe aShh, primary screen, biochemical, biotinylated probe, 635/667 nm fluorescence (AID 1114); conditions: higher = more signal;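 further: probe is biotin-labelled aShh protein from a stem cell growth factor screen; measures binding of labelled protein to compounds printed on the slide; score merges feature fluorescence at 667 nm with signal-to-noise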
[8] = small-molecule microarray binders of probe aNog, primary screen, biochemical, biotinylated probe, 635/667 nm fluorescence (AID 1115); conditions: higher = more signal;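 further: probe is biotinylated aNog protein used at 0.15 µg/mL for 1 h at 4 C; z-score combines 667 nm fluorescence of each spot with its signal to noise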
[9] = target: Torsin-1A-interacting protein 1 (Homo sapiens) (UniProt Q5JTV8); experiment: LAP1 binders from COS7 cell lysate, primary screen, small-molecule microarray, 635/667 nm fluorescence (AID 1116); conditions: COS7-hLAP1 lysate binding, 635 nm fluorescence, higher = more signal
Torsin-1A-interacting protein 1 (Homo sapiens), sequence (Q5JTV8 whole entry, looked up): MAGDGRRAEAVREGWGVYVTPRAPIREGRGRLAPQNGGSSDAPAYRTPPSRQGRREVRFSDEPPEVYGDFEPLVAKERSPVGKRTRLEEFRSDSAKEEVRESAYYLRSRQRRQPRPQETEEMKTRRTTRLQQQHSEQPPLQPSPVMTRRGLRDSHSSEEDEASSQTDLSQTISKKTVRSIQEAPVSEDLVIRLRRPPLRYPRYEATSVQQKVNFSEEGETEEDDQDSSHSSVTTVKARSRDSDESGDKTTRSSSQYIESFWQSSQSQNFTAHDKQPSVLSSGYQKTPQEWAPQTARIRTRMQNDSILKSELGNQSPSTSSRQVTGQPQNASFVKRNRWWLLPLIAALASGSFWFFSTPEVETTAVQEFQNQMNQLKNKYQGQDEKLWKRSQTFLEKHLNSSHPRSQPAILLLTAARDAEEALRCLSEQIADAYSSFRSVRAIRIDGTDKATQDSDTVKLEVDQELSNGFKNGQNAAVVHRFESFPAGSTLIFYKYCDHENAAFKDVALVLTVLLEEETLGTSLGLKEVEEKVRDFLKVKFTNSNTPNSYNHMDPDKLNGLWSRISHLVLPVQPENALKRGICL

[10] = target: Alpha-bungarotoxin (Bungarus multicinctus) (UniProt P60615); experiment: alpha-bungarotoxin binders on microarray, profiling panel, artefact control for SMM control protein annotation, biochemical, small-molecule microarray, Alexa647 label, 635/667 nm fluorescence (AID 1117); conditions: alpha-BTX-A647 binding fluorescence, higher = more signal
Alpha-bungarotoxin (Bungarus multicinctus), sequence (P60615 whole entry, looked up): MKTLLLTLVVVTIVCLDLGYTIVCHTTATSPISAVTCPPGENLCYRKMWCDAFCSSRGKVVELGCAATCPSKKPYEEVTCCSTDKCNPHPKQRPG

| Structure (SMILES) | composite z-score [1] | z-score [2] | composite z-score [3] | composite z-score [4] | composite z-score [5] | composite z-score [6] | composite z-score [7] | composite z-score [8] | composite z-score [9] | composite z-score [10] |
| --- | --- | --- | --- | --- | --- | --- | --- | --- | --- | --- |
| COc1ccc(CCNC(=O)[C@@]2(C)c3ccccc3C(=O)N(Cc3cc(F)cc(C(F)(F)F)c3)[C@H]2c2ccc(CO)cc2)cc1 | 0.0404 | -0.928 | -0.454 | 0.123 | -0.183 | -0.0944 | -0.0849 | 0.549 | -0.152 | -0.838 |
| O=C1O[C@H](c2ccccc2)[C@H](c2ccccc2)N2[C@H]1[C@@H](C(=O)NC[C@H](O)c1ccccc1)[C@]1(C(=O)Nc3ccccc31)[C@H]2c1ccc(OCCO)cc1 | 1.38 | -2.05 | 0.119 | 0.475 | 0.245 | -0.0882 | -0.167 | 0.0821 | 1.5 | 1.33 |
| O=C1c2ccccc2[C@](Cc2ccccc2I)(C(=O)NC2CC2)[C@H](c2ccc(CO)cc2)N1C1CCCCC1 | 1.46 | -1.62 | 0.272 | 0.675 | 0.0028 | -0.176 | -0.421 | -0.0067 | 0.547 | 1.38 |
| CN(C)CCCC[C@@H]1NC(=O)[C@H]2C[C@@H](C(=O)NCCCCCNC(=O)CS)[C@@H](c3cccc(OCCO)c3)N2C1=O | 0.586 | -0.556 | -0.0183 | 0.137 | -0.734 | -0.195 | 0.0796 | -0.363 | 0.898 | -0.223 |
| CCCC=C(CCC)[C@@H](NS(=O)(=O)c1cccs1)c1ccc(C(=O)OC)cc1 | 1.37 | -2.93 | -0.452 | 1.6 | 0.85 | 0.105 | 0.605 | 1.41 | 0.554 | 1.24 |
| COC(=O)[C@@]1(Cc2ccc(F)cc2)[C@H]2c3cc(C(=O)N4CCCC4)n(Cc4cc(C)n(C)n4)c3C[C@H]2CN1C(=O)c1ccccc1 | 0.95 | -1.17 | -0.857 | 2.36 | 1.38 | 0.143 | 0.356 | 2.16 | 3.13 | 0.251 |
| COc1cc(OC)c(C(O)C2C=CC3C(=O)NC(=O)C3N2Nc2ccc(Cl)cc2Cl)cc1Br (stereo not given) | 1.09 | -1.66 | -0.75 | 2.09 | 0.436 | -0.0685 | 0.0875 | 1.61 | 1.38 | 1.27 |
| CC(C)(C)OC(=O)CC[C@]12N=C(c3ccc(OCCCO)cc3)O[C@H]1c1ccccc1N(CCS(=O)(=O)c1ccccc1)C2=O | 1.39 | -0.664 | 0.497 | 0.234 | -0.353 | 0.0706 | 0.287 | -0.344 | 0.751 | 1.41 |
| CCc1oc(CC[C@@H](CO)NC(=O)NCCn2cc(C3(O)CCCCC3)nn2)c(C(=O)OC)c1C(=O)OC | 0.814 | 0.524 | 0.905 | -0.22 | -0.657 | 0.048 | 0.381 | -0.0645 | 0.946 | 0.336 |
| C=C(COC)/C(=C/C[C@@H](OC(C)=O)c1ccc(OCCO)cc1)c1cc(C(=O)OC)ccc1OC | 1.35 | -1.51 | 0.417 | -0.107 | -0.878 | 0.0618 | 0.23 | -0.354 | 0.864 | 0.472 |
| COc1ccc(CCNC(=O)[C@@]2(Sc3ccc(C)cc3)CC(=O)N(C3CCCCC3)[C@@H]2c2ccc(CO)cc2I)cc1 | 1.38 | -2.77 | 0.0072 | 0.99 | 0.161 | -0.0903 | 0.323 | -0.158 | 0.95 | 0.649 |
| COCCCNC(=O)C1N=C(c2ccc(OCCCO)cc2)N(c2ccccc2)O1 (stereo not given) | 1.41 | -1.46 | 0.382 | 1.08 | 0.131 | -0.0286 | -0.0035 | 0.752 | 0.477 | 0.649 |
| CN(C)C(=O)[C@@]1(Cc2ccccc2CN=[N+]=[N-])N=C(c2ccc(OCCCO)cc2)O[C@H]1c1ccccc1 | 0.993 | -2.96 | -0.498 | 0.691 | 0.46 | 0.0077 | -0.0243 | 1.83 | 1.43 | 1.33 |
| C=CCNC(=O)[C@@H]1[C@H]2C(=O)O[C@H](c3ccccc3)[C@H](c3ccccc3)N2[C@H](c2ccccc2OCCO)[C@@]12C(=O)N(C(=O)OCCOC)c1ccc(C#CCNC(N)=O)cc12 | 1.36 | -1.19 | 0.213 | 1.58 | 0.27 | -0.0196 | -0.739 | 0.658 | 0.96 | 1.76 |
| COc1ccc(C#Cc2ccc3c(c2)[C@]2(C(=O)N3)[C@H](c3ccccc3OCCO)N3[C@H](c4ccccc4)[C@H](c4ccccc4)OC(=O)[C@H]3[C@@H]2C(=O)O)cc1 | 1.42 | -2.87 | 0.186 | 1.22 | 1.05 | 0.0932 | 0.0037 | 1.52 | 1.77 | 1.67 |
| [N-]=[N+]=NCc1ccccc1[C@@H]1OC(c2ccc(OCCCO)cc2)=N[C@]1(CCS(=O)(=O)c1ccccc1)C(=O)NCc1ccccc1 | 0.512 | -1.78 | 0.526 | 1.02 | 0.222 | 0.301 | 0.487 | 2.12 | 0.142 | 2.18 |
| CCOC(=O)C=Cc1cc([N+](=O)[O-])ccc1O | 0.0311 | -1.47 | -0.609 | -0.211 | -0.5 | -0.124 | 0.173 | -0.377 | 0.106 | -0.234 |
| C[N+](C)(C)CCCCNC(=O)[C@H]1C[C@H]2C(=O)N[C@@H](Cc3ccccc3)C(=O)N2[C@H]1c1ccc(O)cc1 | -0.0021 | -0.72 | 0.686 | -0.494 | 0.565 | -0.0944 | 0.442 | 0.0209 | 0.427 | 1.56 |
| COCCOC(=O)N1C(=O)[C@@]2(c3cc(C#Cc4ccc(OC)cc4)ccc31)[C@H](C(N)=O)[C@H]1C(=O)O[C@H](c3ccccc3)[C@H](c3ccccc3)N1[C@@H]2c1ccccc1OCCO | 1.33 | -1.49 | 0.738 | 2.22 | 0.618 | -0.0134 | -0.0988 | 0.168 | 2.3 | 2.97 |
| COc1ccc(CCNC(=O)[C@@H]2c3ccccc3C(=O)N(C3Cc4ccccc4C3)[C@H]2c2ccc(CO)cc2)cc1 | 1.35 | -1.14 | 0.0971 | 0.329 | 0.732 | -0.0738 | 0.0856 | -0.417 | 1.24 | 0.134 |
| C=CCOC(=O)[C@H]1[C@@H]2C(=O)O[C@@H](c3ccccc3)[C@@H](c3ccccc3)N2[C@@H](c2ccc(OCCOC(=O)[C@@H]3C[C@@H]4C(=O)N[C@@H](CCCC[N+](C)(C)C)C(=O)N4[C@@H]3c3ccc(O)cc3)cc2)[C@]12C(=O)Nc1ccccc12 | 1.26 | -1.11 | 0.498 | -0.0632 | -0.499 | -0.0398 | 0.123 | -0.13 | 0.425 | 0.428 |
| C=CCOC(=O)[C@@H]1[C@H]2C(=O)O[C@H](c3ccccc3)[C@H](c3ccccc3)N2[C@H](c2ccc(OCCOC(=O)[C@@H]3C[C@@H]4C(=O)N[C@@H](CCCCN(C)C)C(=O)N4[C@@H]3c3ccc(O)cc3)cc2)[C@@]12C(=O)Nc1ccc(I)cc12 | 1.34 | -2.84 | 0.696 | 0.846 | -0.0759 | -0.0927 | 0.432 | -0.12 | 0.454 | 0.78 |
| OC([C@@H]1CC(c2ccccc2)=NO1)[C@H]1CC(c2ccccc2)=NO1 (stereo not given in full) | -0.0304 | 0.341 | 0.176 | -0.181 | -0.416 | 0.0317 | -0.214 | -0.234 | 0.11 | -0.0544 |
| CCCCCCC#C[Si](O[C@H](c1ccccc1)c1cn([C@H](CO)Cc2ccccc2)nn1)(C(C)C)C(C)C | 0.205 | -0.462 | -0.154 | -0.27 | 0.105 | -0.096 | 0.298 | -0.443 | 0.8 | -0.218 |
| C=CCNC(=O)[C@H]1[C@@H]2C(=O)O[C@@H](c3ccccc3)[C@@H](c3ccccc3)N2[C@@H](c2ccc(O)cc2)[C@]12C(=O)N(C(=O)OCCOC)c1ccc(C#CCNC(N)=O)cc12 | 0.863 | -0.767 | 1.01 | -0.0456 | 0.143 | 0.0077 | -0.0769 | 0.0989 | 0.585 | 1.07 |
| O=C1C2C=CC(C(O)c3c(F)cccc3Cl)N(Nc3ccccc3)C2C(=O)N1c1ccccc1 (stereo not given) | 1.46 | -0.927 | 0.407 | 1.46 | 0.546 | 0.0775 | 0.969 | 1.59 | 0.765 | 0.933 |
